Results filed as inconclusive are left out. Where a call stands in place of a potency, no number is given. Active and inactive are the calls of the source. Unless noted, calls follow the shape of the dose curve; as a rule, active = well fitted curve in the direction sought with a large enough effect in the repeat runs; inconclusive = weak or mixed curves; inactive = no such curve, though single readings can be large; an effect the other way counts as inactive or inconclusive.
Experiments:
[1] = qHTS assay to identify small molecule antagonists of the estrogen related receptor (ERR) signaling pathway - cell viability counter screen (AID 1224818);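 also: viability measured after 17.5 h of compound exposure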
Procedure, shortened: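 After a 6 h pre-incubation, ERR cells were dosed by pin tool with compounds, positive/negative controls or DMSO alone. Following 17.5 h at 37 C and 30 min with CellTiter-Fluor, fluorescence was recorded.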

[2] = qHTS assay to identify small molecule antagonists of the estrogen related receptor (ERR) signaling pathway (AID 1224819; also: nearly all actives have a fitted effect of over 50% in size)
Procedure, shortened: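 Luminescence readout (One-Glo, 30 min, RT) of ERR cell line after 18 h compound exposure at 37 C; cells seeded 2,000/well, pre-incubated 6 h, compounds pinned from DMSO stocks.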

[3] = qHTS assay to identify small molecule agonists of the estrogen related receptor (ERR) signaling pathway (AID 1224820)
Procedure, shortened: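 Quantitative HTS of the LOPAC library used NTP ERR reporter cells treated 18 h at 37 C. Signal is luminescence after One-Glo addition and a 30 min room-temperature incubation.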

[4] = system: estrogen-related receptor alpha (ERRalpha) with PGC-1alpha coactivator, human; test: qHTS assay to identify small molecule antagonists of the estrogen related receptor signaling pathway with the pleiotropic PPARgamma coactivator (PGC) (AID 1224821; calls by dose curve; also: nearly all actives have a fitted effect of over 50% in size)
Procedure, shortened: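 Quantitative HTS for antagonism: PGC/ERR cells received compounds after 6 h attachment and were incubated 18 h at 37 C, with luminescence (One-Glo) as the endpoint.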

[5] = qHTS assay to identify small molecule antagonists of the estrogen related receptor signaling pathway with the pleiotropic PPARgamma coactivator (PGC) cell viability counter screen (AID 1224822;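 also: viability read after 17.5 h compound exposure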)
Procedure, shortened: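 PGC/ERR cells were plated at 2,000 per well and allowed 6 h to settle before compound addition. Following 17.5 h at 37 C, CellTiter-Fluor reagent was added and fluorescence was read 30 min later.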

[6] = qHTS assay to identify small molecule agonists of the estrogen related receptor signaling pathway with the pleiotropic PPARgamma coactivator (PGC) (AID 1224823)
Procedure, shortened: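 Cell-based luciferase assay in the NTP-supplied PGC/ERR line, 2,000 cells/well; 18 h compound exposure at 37 C, luminescence after One-Glo.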
Potency is read from the fitted curve at half-maximal effect.

Row | SMILES | Potency [1] | Potency [2] | Potency [3] | Potency [4] | Potency [5] | Potency [6]
1 | CSc1nc(N)c2ncn([C@@H]3O[C@H](COP(=O)(O)OP(=O)(O)O)C(O)[C@H]3O)c2n1 (some centres not stated) | inactive | inactive | inactive | inactive | inactive | inactive
2 | O=[N+]([O-])c1cccc2c(Br)[nH]nc12 | inactive | inactive | inactive | inactive | inactive | inactive
3 | NC/C=C\C(=O)O | inactive | inactive | inactive | inactive | inactive | inactive
4 | COC(=O)C1=CO[C@@H](O)[C@@H]2C(CO)=CC[C@H]12 | inactive | inactive | inactive | inactive | inactive | inactive
5 | CC[C@H](C)C(=O)O[C@H]1CCC=C2C=C[C@H](C)[C@H](CC[C@@H]3C[C@@H](O)CC(=O)O3)[C@H]21 | inactive | inactive | 3.48 µM (active) | inactive | inactive | inactive
6 | CC(C)Cn1c(=O)n(C)c(=O)c2[nH]cnc21 | inactive | inactive | inactive | inactive | inactive | inactive
7 | CSc1nc(N)c2ncn([C@@H]3O[C@H](COP(=O)(O)OP(=O)(O)OP(=O)(O)O)C(O)[C@H]3O)c2n1 (some centres not stated) | inactive | inactive | inactive | inactive | inactive | inactive
8 | O=C(O)CCC/C=C\C[C@@H]1[C@@H](/C=C/[C@H](O)C2Cc3ccccc3C2)[C@@H](F)C[C@@H]1O | inactive | inactive | inactive | inactive | inactive | inactive
9 | O=C1CCC(c2ccc(-n3ccnc3)cc2)=NN1 | inactive | inactive | inactive | inactive | inactive | inactive
10 | Nc1ccc(N2C(=O)c3ccccc3C2=O)c(Cl)c1 | inactive | inactive | inactive | inactive | inactive | inactive
11 | COc1ccc(CCN(C)CCc2ccc(OC)c(OC)c2)cc1OC | inactive | inactive | inactive | inactive | inactive | inactive
12 | CC1(C)CCC2=C(O1)c1ccccc1C(=O)C2=O | 16.8 µM (active) | 9.44 µM (active) | inactive | 13.3 µM (active) | 18.8 µM (active) | inactive
13 | CCCCCCCCCCCCCCCCCCN(CCCCCCCCCCCCCCCCCC)CCCN(CCO)CCO | inactive | inactive | inactive | inactive | inactive | inactive
14 | Clc1nccc2c1ccc1ccccc12 | inactive | inactive | inactive | inactive | inactive | inactive
15 | C#CCn1c(=O)c2c(ncn2C)n(C)c1=O | inactive | inactive | inactive | inactive | inactive | inactive
16 | NCCCC(=O)O | inactive | inactive | inactive | inactive | inactive | inactive
17 | C[N+](C)(C)CC=O | inactive | inactive | inactive | inactive | inactive | inactive
18 | O=C(O)c1cc(=O)c2c(Cl)cc(Cl)cc2[nH]1 | inactive | inactive | inactive | inactive | inactive | inactive
19 | C#CC(N)CCC(=O)O (configuration not stated) | inactive | inactive | inactive | inactive | inactive | inactive
20 | CNc1cc(NS(=O)(=O)c2ccc(N)cc2)nc(NC)n1 | inactive | inactive | inactive | inactive | inactive | inactive
21 | Cc1cccc(-c2[nH]ncc2-c2ccc3ncccc3n2)n1 | inactive | 1.23 µM (active) | inactive | 1.44 µM (active) | inactive | inactive

Row | SMILES | Potency [1] | Potency [2] | Potency [3] | Potency [4] | Potency [5] | Potency [6]
22 | NCCCCC(=O)O | inactive | inactive | inactive | inactive | inactive | inactive
23 | COc1ccccc1CNCCCCCCNCCCCCCCCNCCCCCCNCc1ccccc1OC | inactive | inactive | inactive | inactive | inactive | inactive
24 | NCCCS(=O)(=O)O | inactive | inactive | inactive | inactive | inactive | inactive
25 | CCn1c(=O)[nH]c2cc(Cl)c(Cl)cc21 | inactive | inactive | inactive | inactive | inactive | inactive
26 | NC1(C(=O)O)CCCCC1 | inactive | inactive | inactive | inactive | inactive | inactive
27 | CCCn1c(=O)[nH]c(=O)c2[nH]cnc21 | inactive | inactive | inactive | inactive | inactive | inactive
28 | CCN1C(=O)C=CC1=O | inactive | inactive | inactive | inactive | inactive | inactive
29 | Nc1nc2[nH]c(=O)cnc2c(=O)[nH]1 | inactive | inactive | inactive | inactive | inactive | inactive
30 | O=C(O)c1cc2cc(Cc3cccnc3)ccc2o1 | inactive | inactive | inactive | inactive | inactive | inactive
31 | N#CC(C#N)=C(N)/C(C#N)=C/c1ccc(O)cc1 | inactive | inactive | inactive | inactive | inactive | inactive
32 | CC1(C)CCC=[N+]1[O-] | inactive | inactive | inactive | inactive | inactive | inactive
33 | Cc1nc2c(OCc3ccccc3)cccn2c1CC#N | inactive | inactive | inactive | inactive | inactive | inactive
34 | S=C(Nc1ccccc1)Nc1nccs1 | inactive | inactive | inactive | 0.81 µM (active) | 0.335 µM (active) | inactive
35 | N[C@@H](CC(=O)O)C(=O)O | inactive | inactive | inactive | inactive | inactive | inactive
36 | CN(CC[C@@H](Oc1ccc(C(F)(F)F)cc1)c1ccccc1)CC(=O)O | inactive | inactive | inactive | inactive | inactive | inactive
37 | C=CC(N)CCC(=O)O (configuration not stated) | inactive | inactive | inactive | inactive | inactive | inactive
38 | Cc1cccc(C#Cc2ccccc2)n1 | inactive | inactive | 12.8 µM (active) | inactive | inactive | 9.44 µM (active)
39 | O=C(O)[C@H]1NCCC[C@H]1C(=O)O | inactive | inactive | inactive | inactive | inactive | inactive
40 | CC1(C)CCC(NC(=O)[C@@H](N)CCC(=O)O)CC1 | inactive | inactive | inactive | inactive | inactive | inactive
41 | N[C@H](C(=O)O)[C@H]1C[C@@H]1C(=O)O | inactive | inactive | inactive | inactive | inactive | inactive
42 | NC1C=CC=C(C(=O)O)C1 (configuration not stated) | inactive | inactive | inactive | inactive | inactive | inactive

Row | SMILES | Potency [1] | Potency [2] | Potency [3] | Potency [4] | Potency [5] | Potency [6]
43 | Cc1ccc(O)c(N=Nc2ccccc2)n1 | inactive | inactive | 8.41 µM (active) | inactive | 5.52 µM (active) | inactive
44 | Oc1ccc(Cn2cc[nH]c2=S)cc1 | inactive | inactive | inactive | inactive | inactive | inactive
45 | CCSC(=N)N | inactive | inactive | inactive | inactive | inactive | inactive
46 | CC(N)(C(=O)O)c1ccc(C(=O)O)cc1 (configuration not stated) | inactive | inactive | inactive | inactive | inactive | inactive
47 | Nc1nc2ccc(Cl)cc2n2c(-c3ccccc3)nnc12 | inactive | inactive | inactive | inactive | inactive | inactive
48 | NCCCNCCCCNCCCN | inactive | inactive | inactive | inactive | inactive | inactive
49 | CNC(=O)[C@H]1O[C@@H](n2cnc3c(NCc4ccc(N)cc4)ncnc32)[C@H](O)C1O (some centres not stated) | inactive | inactive | inactive | inactive | inactive | inactive
50 | C[N+]1(CCCCC[N+]2(C)CCCC2)CCCC1 | inactive | inactive | inactive | inactive | inactive | inactive
51 | C=C/C(C)=C/[C@@]1(C)SC(=O)C(C)=C1O | inactive | inactive | inactive | inactive | inactive | inactive
52 | CCCCCCCCCCCCCCCCCC(=O)OC(CC(=O)O)C[N+](C)(C)C (configuration not stated) | inactive | inactive | inactive | inactive | inactive | inactive
53 | CN(C)C(=O)/N=N/C(=O)N(C)C | inactive | inactive | inactive | inactive | inactive | inactive
54 | Cc1cccc(C(=O)NCN2CCN(c3ccccc3C#N)CC2)c1 | inactive | inactive | inactive | inactive | inactive | inactive
55 | C1CCc2nnnn2CC1 | inactive | inactive | inactive | inactive | inactive | inactive
56 | CCC(CO)Nc1nc(NCc2ccccc2)c2ncn(C(C)C)c2n1 (configuration not stated) | inactive | inactive | inactive | inactive | inactive | inactive
57 | O=C(O)C1=CCCN(CCON=C(c2ccccc2)c2ccccc2)C1 | inactive | inactive | inactive | inactive | inactive | inactive
58 | Nc1ccc(-c2ccc3ccccc3n2)cc1 | inactive | inactive | 2.46 µM (active) | inactive | inactive | 1.96 µM (active)
59 | C=CC[C@H](N)C(=O)O | inactive | inactive | inactive | inactive | inactive | inactive
60 | CN1CCc2cc(Cl)c(O)cc2[C@@H](c2ccccc2)C1 | inactive | inactive | inactive | inactive | inactive | inactive
61 | OC[C@H]1NC[C@@H](O)[C@@H]1O | inactive | inactive | inactive | inactive | inactive | inactive
62 | CCCCCCCCc1ccc(-c2ccc(C(=O)O)cc2)cc1 | inactive | inactive | inactive | inactive | inactive | inactive

Reference: PubChem BioAssay (Tox21)
